Laboratory results as given in PubChem BioAssay (NCI).
Compounds without any hit were thinned out: in the full panel of roughly 79,000, 15% have a hit. Cut-off read from the data, not from the text of the source: active = growth inhibition above about 70%; inactive = the rest.

Tests used:
[1] = NCI Yeast Anticancer Drug Screen. Data for the rad50 strain (AID 155);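 note: 0% = growth of vehicle-only cultures of the same strain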; settings: S. cerevisiae rad50 strain growth inhibition; at 50.0 µM; stronger effect = higher value
Summary of the method: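 Vehicle-treated cultures provide the reference for the growth inhibition reported for compound-exposed, repair-deficient yeast.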

[2] = NCI Yeast Anticancer Drug Screen. Data for the mec2-1 strain (AID 157); settings: S. cerevisiae mec2-1 strain, at 50.0 µM, stronger effect = higher value
Summary of the method: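 Compounds were applied to mec2-1 yeast cells. Their growth was then compared with that of vehicle-treated cultures to give growth inhibition.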

[3] = NCI Yeast Anticancer Drug Screen. Data for the sgs1 mgt1 strain (AID 161);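 note: 0% = growth of cultures given vehicle only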; settings: S. cerevisiae sgs1 mgt1 strain, at 50.0 µM, stronger effect = higher value
Summary of the method: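 This yeast growth screen uses a strain with defined DNA-repair lesions; compound-treated growth is compared with vehicle-treated growth.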

[4] = NCI Yeast Anticancer Drug Screen. Data for the cln2 rad14 strain (AID 165);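 note: 0% = growth equal to vehicle treated cultures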; settings: S. cerevisiae cln2 rad14 strain, at 50.0 µM, stronger effect = higher value
Summary of the method: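 Strain: cln2 rad14 yeast, altered in cell cycle control and DNA damage repair. Read-out: growth inhibition vs vehicle.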

[5] = NCI Yeast Anticancer Drug Screen. Data for the bub3 strain (AID 167); settings: S. cerevisiae bub3 mutant strain, at 50.0 µM, stronger effect = higher value
Summary of the method: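 Mutant yeast screening strain plus compound; vehicle-treated cultures serve as the 0% inhibition reference.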

[6] = NCI Yeast Anticancer Drug Screen. Data for the mlh1 rad18 strain (AID 175); settings: S. cerevisiae mlh1 rad18 strain growth inhibition; at 50.0 µM; stronger effect = higher value
Summary of the method: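 A repair-deficient yeast strain is exposed to test compound, and growth is scored relative to vehicle-treated controls.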

Measured: growth inhibition

C=CC12c3c4cc(OC)cc3OC1C(O)CCC2CC4 (stereo unspecified)
inactive: [1] -8.05% | [2] 8.85% | [3] -6.2% | [4] 9.85% | [5] 4.5% | [6] 5.65%

CC(C)CSc1nc(N)nc2c1ncn2CC(C)C
inactive: [1] -8.65% | [2] -6.4% | [3] 32.7% | [4] -21.7% | [5] 29.4% | [6] 18.9%

COc1ccc(CN(C)C)c(C(O)c2ccccc2)c1 (stereo unspecified)
inactive: [1] 9.2% | [2] -1.75% | [3] 0.7% | [4] 7.6% | [5] 9.5% | [6] 13.2%

CCOC(=O)c1cn2ccccc2c1C(=O)OCC
inactive: [1] 3.5% | [2] -3.1% | [3] -7.45% | [4] -23.2% | [5] -4.1% | [6] -14.8%

O=S(=O)(O)c1ccc(N=Nc2c(O)cc(O)cc2O)cc1
inactive: [1] -21.9% | [2] -6.8% | [3] -6.95% | [4] 17.2% | [5] 31.8% | [6] -18.4%

C/C(=N\NC(=S)N1CCN(c2ccccn2)CC1)c1cccc2cccnc12
inactive: [1] 13.4% | [2] -21.1% | [3] -18.9% | [4] 2.4% | [5] 1.4% | [6] -0.25%

Cc1nc2ccccc2c(=O)n1C
inactive: [1] -7.5% | [2] -17.9% | [3] 10.7% | [4] 2.35% | [5] -5.4% | [6] 3.95%

C=CC(C)C1C(C)C(Cl)CC(Cl)C1OC(=O)c1ccccc1 (stereo unspecified)
inactive: [1] 14.1% | [2] -0.65% | [3] 10.7% | [4] -2.3% | [5] 17.8% | [6] -11.3%

NC(CCCCO)C(=O)O (stereo unspecified)
inactive: [1] -6.8% | [2] -35.8% | [3] 4.1% | [4] 23.1% | [5] -29.1% | [6] -15%

COc1ccc(NC(=O)c2cccc([N+](=O)[O-])c2)cc1
inactive: [1] 8.1% | [2] 23.1% | [3] 24.6% | [4] 1.8% | [5] 4.1% | [6] 5.8%

COC(=O)C(=O)C(C(=O)C(N)=O)c1nc2ccc(C(=O)c3ccccc3)cc2[nH]c1=O (stereo unspecified)
inactive: [1] 0.35% | [2] 5.45% | [3] -17.2% | [4] -9.25% | [5] -19.1% | [6] 9.85%

CC1CC[C@]2(C(=O)O)CCC3(COC(=O)/C=C\c4ccc(O)cc4)C(=CCC4[C@@]5(C)CC[C@H](O)C(C)(C)C5CC[C@]43C)[C@@H]2[C@H]1C (stereo partly specified)
inactive: [1] -1.9% | [2] 1.35% | [3] -1.65% | [4] 5.55% | [5] -3.1% | [6] -17.8%

CCOC(=O)c1ccc(NC(=O)c2cnccn2)cc1
inactive: [1] -6.5% | [2] 0.3% | [3] -17.7% | [4] -15.4% | [5] -20.4% | [6] -2%

CCN(CC)CCCS/C(N)=N\S(=O)(=O)c1ccc(N)cc1
inactive: [1] -6.35% | [2] -41% | [3] -20.2% | [4] -7.8% | [5] -0.5% | [6] -16.6%

CC1(CCl)Nc2ccccc2C(=O)N1c1ccc(Cl)cc1 (stereo unspecified)
inactive: [1] -2.45% | [2] -13.9% | [3] 8.95% | [4] -2.05% | [5] 20.9% | [6] -0.5%

OCC1OC(n2cnc3[nH]cnc(=S)c32)C(O)C1O (stereo unspecified)
inactive: [1] 4.3% | [2] 14.2% | [3] 0.35% | [4] 1.05% | [5] -6.35% | [6] 14.7%

COc1ccc2c(c1)s/c(=N/N)n2CCCS(=O)(=O)O
inactive: [1] 5.5% | [2] -1.75% | [3] 20.9% | [4] 23.1% | [5] 5.4% | [6] 12.2%

O=C(NC1CC12c1ccccc1-c1ccccc12)Oc1ccc2ccccc2c1 (stereo unspecified)
inactive: [1] 68.4% | [2] 18.8% | [3] 60.9% | [4] 45.8% | [5] 55.2% | [6] 57.4%

ClCCOC(CCl)OCCCl
inactive: [1] 24.1% | [2] 6.9% | [3] 22.1% | [4] 20.4% | [5] 6.5% | [6] 14.5%

Cc1ccc(S(=O)(=O)CN2CCC(=O)c3ccccc32)cc1
inactive: [1] 20.4% | [2] 12.6% | [3] -6.4% | [4] 11.4% | [5] 15.4% | [6] 0.25%

O=C(O)CCSC1=CC(=O)C(SCCC(=O)O)=CC1=O
inactive: [1] 5.35% | [2] -13.2% | [3] -1.4% | [4] -75.7% | [5] 4.9% | [6] -15.2%

C=CC12CCCCC1C(NC)Cc1ccc(OC)c(O)c12 (stereo unspecified)
inactive: [1] 4.25% | [2] -1.65% | [3] 6.9% | [4] 1.8% | [5] 4.9% | [6] -6.9%

C/C(=C\c1ccccc1)C(O)S(=O)(=O)O (stereo unspecified)
inactive: [1] 4.5% | [2] -0.35% | [3] -2.9% | [4] 11.9% | [5] -12.1% | [6] -4.55%

Cc1ccc(-c2cc(=O)c(=O)[nH][nH]2)cc1
inactive: [1] -12.5% | [2] 22.1% | [3] -11.6% | [4] 4.85% | [5] -13.7% | [6] 27.2%

Cc1cc([N+](=O)[O-])cnc1Cl
inactive: [1] -14.1% | [2] -22.2% | [3] -11.6% | [4] -15.9% | [5] 12% | [6] -16.8%

Cn1cnc([N+](=O)[O-])c1Sc1ccccc1C(=O)O
inactive: [1] -2.7% | [2] -0.15% | [3] -23.1% | [4] 23.6% | [5] -0.35% | [6] -12.1%

C=Cc1nnnn1C
inactive: [1] 7.45% | [2] 16.2% | [3] -5.85% | [4] 10.3% | [5] 10.4% | [6] 10.8%

CSc1nc(N)c(N=Nc2ccc(S(=O)(=O)Nc3cc(C)nc(C)n3)cc2)c(=O)[nH]1
inactive: [1] 17.4% | [2] 15.6% | [3] -10.6% | [4] -0.2% | [5] 2.1% | [6] -3.3%

CSc1nc(NC2OC(COC(C)=O)C(OC(C)=O)C(OC(C)=O)C2OC(C)=O)c(C(=O)CCl)c(=O)n1C (stereo unspecified)
inactive: [1] 6.8% | [2] 15.9% | [3] 3.15% | [4] 5.8% | [5] 5.1% | [6] 24.5%

O=[N+]([O-])c1ccc(N/N=C2\CCC3CC23)c([N+](=O)[O-])c1 (stereo unspecified)
inactive: [1] 1% | [2] -15.2% | [3] -2.15% | [4] -1.35% | [5] -0.55% | [6] -21.9%

O=Cc1ccccc1S(=O)(=O)O
inactive: [1] 6.65% | [2] 7.4% | [3] -6.5% | [4] -45.4% | [5] 11.2% | [6] -13.2%

C=C(Br)c1ccc2c(c1)OCO2
inactive: [1] 30% | [2] 15.7% | [3] 20.9% | [4] 8% | [5] 4.05% | [6] -8.55%

O=C(/C=C/C(=O)c1ccc(O)cc1)Oc1ccccc1
inactive: [1] 33.1% | [2] -3.75% | [3] 1.1% | [4] -15.3% | [5] 12.9% | [6] 18.1%

C=CCOCOC(C)C(=O)OCC (stereo unspecified)
inactive: [1] -10.5% | [2] 6.6% | [3] -8.35% | [4] -26.7% | [5] -9.2% | [6] 6.45%

O=C(O)CCCC/C=C/CCCCCCC1C=CCC1 (stereo unspecified)
inactive: [1] -23.4% | [2] -35.9% | [3] 9.8% | [4] 0.7% | [5] -3.65% | [6] 1.65%

CC1NNC(=S)NN1
inactive: [1] -19.3% | [2] 1.35% | [3] 0.85% | [4] -9.7% | [5] 1.4% | [6] 11.8%

COc1ccc2nc(C(C)(O)c3ccccc3)ccc2c1 (stereo unspecified)
inactive: [1] -1.6% | [2] -8.15% | [3] 6% | [4] -6.85% | [5] 2.65% | [6] -29.1%

O=C(O)c1cc(-c2ccccc2)nc2c(Cl)cc(Cl)cc12
inactive: [1] -12.9% | [2] -28.8% | [3] -1.85% | [4] 9.8% | [5] -16.4% | [6] -3.6%

CCc1nc(N)nc(N)c1-c1ccc2c(c1)nnn2C
inactive: [1] 19.9% | [2] 14.8% | [3] 9.05% | [4] -9.75% | [5] 11.6% | [6] 17.9%

O=C(O)C1CCC2SC(F)(F)C(F)(F)C2C1 (stereo unspecified)
inactive: [1] -4.05% | [2] 12.2% | [3] 2.65% | [4] 12.5% | [5] 8.55% | [6] 11.6%

O=C(COc1cc(Cl)c(Cl)cc1Cl)Nc1ccccc1Br
inactive: [1] 2.5% | [2] -6.9% | [3] 0.1% | [4] -15.9% | [5] 2.2% | [6] -8.85%
